{
  "source": "PubChem BioAssay (NCI)",
  "note": "About 83,000 compounds went through this panel and 20% of them were active in at least one assay; those are over-represented in the sample as a whole.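 Values shown are percent growth following 48 h exposure of cells in 96-well plates to a single concentration of compound; below 10 was considered active.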 Unmarked numbers belong to inactive results. Activity calls are given as the source filed them.",
  "data": [
    {"test_system": "UO-31 renal", "assay": "NCI-60 one-dose screen, 48 h (100 = growth as untreated, 0 = no growth, -100 = all killed)", "details": "10 µM unless noted", "method": "Growth inhibition of the UO-31 human tumor cell line is measured as a screen for anti-cancer activity. Cells are grown in 96 well plates and exposed to the test compound for 48 hours. Compounds are tested at a single concentration, which is 10^-5 M for most compounds. The reported endpoint is percent growth (GI% or GIPRCNT), where numbers from 0 - 100% represent growth inhibition, and numbers from -100% - 0 represent cell death. For example, a value of 40 represents 60% growth inhibition. A value of 0 means no net growth occurred over the course of the experiment. A value of -40 indicates 40% of cells at the beginning of the experiment died by the end of the experiment. A value of -100 means all cells are dead at the end of the experiment.\nNCI-60 Human Tumor Cell Lines Screen was performed using the standard one-dose NCI protocol, which is described in more detail at https://dtp.cancer.gov/discovery_development/nci-60/default.htm.\nCompounds with GIPRCNT values below 10 were considered active. Activity score was based on GIPRCNT using the following formula: […]\nScore is 0 for GIPRCNT values of 100 or above, 50 for GIPRCNT values of 0, and 100 for GIPRCNT values of -100.", "values": [
      {"smiles": "COc1cc(-c2nc(-c3nc4cc(C(=O)c5ccccc5)ccc4[nH]3)cc3c2[nH]c2ccccc23)cc(OC)c1OC", "growth": "73.2%"},
      {"smiles": "N#Cc1nc(-c2cccc(Br)c2)cc(-c2ccc(Nc3nc(N4CCCCC4)nc(N4CCCCC4)n3)cc2)c1N", "growth": "-78.8% (active)"},
      {"smiles": "CC(=O)Nc1nonc1-c1nc2ccccc2n1Cc1ccc(C(C)(C)C)cc1", "growth": "46.1%"},
      {"smiles": "FC(F)(F)C1=NNC(c2ccc3ccccc3c2)=NN1", "growth": "65.6%"},
      {"smiles": "C/C(=N\\OC(=O)Nc1cccc(Cl)c1)c1ccccc1", "growth": "82.8%"},
      {"smiles": "COc1ccc(/C(=C\\c2cc(OC)c(OC)c(OC)c2)C(=O)Nc2nc3ccc(Cl)cc3s2)cc1", "growth": "76.4%"},
      {"smiles": "CNCCCNc1ccnc2cc(Cl)ccc12", "growth": "-34.4% (active)"},
      {"smiles": "COc1cccc(/C=N/N=C(N)N)c1", "growth": "82.6%"},
      {"smiles": "COc1ccc(C2CC(c3cccc(Nc4ccnc5cc(Cl)ccc45)c3)=NN2c2ccc(Cl)cc2)cc1", "note": "(stereo not given)", "growth": "50.1%"},
      {"smiles": "C=CCn1c(SCC(=O)Nc2ccc(/C(C)=N\\O)cc2)nnc1-c1cc(-c2ccccc2)nc2ccccc12", "growth": "40.6%"},
      {"smiles": "COc1ccc(/C=C/C(=O)c2ccc(NC(=O)CSc3nnc(-c4ccc(OC)cc4)n3-c3ccccc3)cc2)cc1", "growth": "79.3%"},
      {"smiles": "C/C(=N\\NC(=S)N1CCCCC1)c1ccccn1", "growth": "-13.6% (active)"},
      {"smiles": "CC1(C)C2CCC(O)(C(=O)O)C1C2", "note": "(stereo not given)", "growth": "81.9%"},
      {"smiles": "O=C(Nc1cccc(Cl)c1)Nc1cc(C(F)(F)F)ccc1Cl", "growth": "10.7%"},
      {"smiles": "Cc1ccc(NC(=O)c2nc(S(C)(=O)=O)oc2-c2ccc(F)cc2)cc1Nc1ccc2ncn(C)c(=O)c2c1", "growth": "72.5%"},
      {"smiles": "Cc1cc(C)c2c(n1)sc1c(Nc3ccc(O)cc3)ncnc12", "growth": "-10.3% (active)"},
      {"smiles": "c1ccc(C(CC2=NCCCN2)c2ccccc2)cc1", "growth": "76.8%"},
      {"smiles": "C#CC[C@@H]1C[C@]2(C)[C@H]3CC=C4[C@H]5CC(C)(C)CC[C@]5(C(=O)NCCCCN)CC[C@@]4(C)[C@]3(C)CC[C@H]2C(C)(C)[C@H]1OC(C)=O", "growth": "-44.3% (active)"},
      {"smiles": "CN(C)CCOc1nc2c3cccnc3cc(-c3cccc(Cl)c3)c2c2ncccc12", "growth": "38.2%"},
      {"smiles": "NC(N)=N/N=C\\c1ccc(OCc2ccccc2)cc1", "growth": "64.6%"},
      {"smiles": "COc1cc2nccc(Oc3ccc(NC(=O)C4(C(=O)Nc5ccc(F)cc5)CC4)cc3)c2cc1OC(=O)c1ccc(N)cc1", "growth": "9.18% (active)"},
      {"smiles": "COc1ccc2[nH]cc(/C=C3\\C(=O)Nc4ccccc43)c2c1", "growth": "-14.7% (active)"},
      {"smiles": "Oc1[nH]c2ccccc2c1/C=c1/ccc2c(c1)N=C(c1ccc(C(F)(F)F)cc1)N=2", "growth": "73.1%"},
      {"smiles": "Cc1nc2c(-c3cnc(N)nc3)nc(N3CCOCC3)nc2n1C(C)C", "growth": "-12.1% (active)"},
      {"smiles": "C/C=C(\\C)C(C(=O)NC1CCCCC1)N(C(=O)C1CCc2cc(F)ccc2O1)c1ccc([N+](=O)[O-])cc1", "note": "(stereo not given)", "growth": "69.1%"},
      {"smiles": "COC(=O)C(CCC(=O)CCl)N1C(=O)c2ccccc2C1=O", "note": "(stereo not given)", "growth": "48.4%"},
      {"smiles": "CC1CN(CCCOC(=O)Nc2ccc(Cl)cc2)CCN1C(C)(C)C", "note": "(stereo not given)", "growth": "82.9%"},
      {"smiles": "CCN(CC)c1ccc2nc3c4ccccc4c(=O)cc-3n(-c3ccccc3)c2c1", "growth": "-26.2% (active)"},
      {"smiles": "CCc1ccc2c(c1)N(CCO)C1=C(C(=O)OC1)C2c1cccc(Br)c1", "note": "(stereo not given)", "growth": "34%"},
      {"smiles": "Cc1nc2n[nH]c(N)c2nc1C", "growth": "87%"},
      {"smiles": "CCc1ccc(Nc2cc(C)c3ccc(O)cc3n2)cc1", "growth": "44.1%"},
      {"smiles": "C#CC[C@@H]1C[C@]2(C)[C@H]3CC[C@@H]4[C@H]5C(C(=C)C)CC[C@]5(C(=O)NCCCCCCCCN)CC[C@@]4(C)[C@]3(C)CC[C@H]2C(C)(C)[C@H]1OC(C)=O", "note": "(stereo not given in full)", "growth": "75.5%"},
      {"smiles": "CC(C)NCCCCCNc1cc(O)cc2cccnc12", "growth": "88.4%"},
      {"smiles": "CN1CCN(Cc2ccc(NC(=O)c3cncc(C#Cc4ncc5ccccn45)c3)cc2C(F)(F)F)CC1", "growth": "5.98% (active)"},
      {"smiles": "Nc1c(C(=O)Nc2cccc(Cl)c2)sc2ncc(Br)cc12", "growth": "62.2%"},
      {"smiles": "c1ccc2c(Cc3csc4ccccc34)csc2c1", "growth": "47.5%"},
      {"smiles": "COc1ccc(/C=C2\\CCCC3=C2N=C2SC(C)=NN2C3c2ccc(OC)c(OC)c2)cc1OC", "note": "(stereo not given)", "growth": "36.1%"},
      {"smiles": "CCOC(=O)C(=CNc1ccccc1Cl)C(=O)OCC", "growth": "89.1%"},
      {"smiles": "CCCc1n(Cc2ccc3ccccc3c2)c2ccccc2[n+]1Cc1ccc2ccccc2c1", "growth": "-15.4% (active)"},
      {"smiles": "COc1cccc2nc(Nc3cccc(NC(=O)c4cc(N5CCOCC5)cc(C(F)(F)F)c4)c3)ccc12", "growth": "42.3%"}
    ]}
  ]
}
